# Reference: PubChem BioAssay AID504332 (National Center for Advancing Translational Sciences (NCATS), 2011)
# Out of some 350,000 compounds screened, about 31,000 (8.9%) were called active. Entries that show only a call come without a potency. Roughly 15% stayed inconclusive and do not appear here. Calls follow the shape of the dose curve; as a rule, active = well fitted inhibition curve with a large enough effect; inconclusive = small, poorly fitted or top-dose-only effect; inactive = no such curve, though single readings can be large or run the other way. This excerpt belongs to a sample that is enriched for actives.
# Molecular target: Histone-lysine N-methyltransferase EHMT2 (Homo sapiens) (UniProt Q96KQ7)
# Assay: qHTS Assay for Inhibitors of Histone Lysine Methyltransferase G9a; also: nearly all actives have a fitted effect of over 75% in size
# Settings: G9a H3K9 monomethylation, AlphaScreen, 2 h; series mostly up to 59 µM
# Summary of the method: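 AlphaScreen read-out: biotin-H3K9 peptide (500 nM) methylation by 20 nM enzyme with 20 uM SAM, 2 h at room temperature after 15 min compound preincubation; anti-monomethyl H3K9 antibody plus donor/acceptor beads, 10 min dark.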
# Potency is read from the fitted curve at half-maximal effect.
# Histone-lysine N-methyltransferase EHMT2 (Homo sapiens), sequence (Q96KQ7 913-1193 limits assumed): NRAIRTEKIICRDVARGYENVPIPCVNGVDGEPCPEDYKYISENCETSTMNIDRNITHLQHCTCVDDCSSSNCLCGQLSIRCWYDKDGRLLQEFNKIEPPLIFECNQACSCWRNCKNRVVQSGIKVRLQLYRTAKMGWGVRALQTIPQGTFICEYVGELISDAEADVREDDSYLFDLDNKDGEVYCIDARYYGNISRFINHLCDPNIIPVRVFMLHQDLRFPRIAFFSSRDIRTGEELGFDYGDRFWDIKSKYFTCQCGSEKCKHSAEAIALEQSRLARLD
SMILES,Potency,"activity, negative = inhibition"
Cc1cc(NC(=O)c2cccc(Cl)c2)ccc1-c1cc2ccccc2oc1=O,inactive,
CC(OC(=O)C1CC(=O)N(Cc2ccccc2)C1)C(=O)Nc1ccccc1[N+](=O)[O-] (stereo not drawn),56.2 µM (active),
O=C(O)c1cccc(S(=O)(=O)N2CC=C(c3ccccc3)CC2)c1,,23% [at 12.7 µM] (inactive)
COc1ccccc1C1=CC(=O)C[C@H](c2ccc(F)cc2)C1,,-10.3% [at 0.501 µM] (inactive)
COc1cccc(/C=C2\SC(=N)N(c3ccc(F)cc3)C2=O)c1,inactive,
COc1ccc(N2CC(NS(=O)(=O)c3ccc4ccccc4c3)CC2=O)cc1 (stereo not drawn),inactive,
COc1ccccc1C(=O)OCc1cc(=O)n2nc(-c3cccs3)sc2n1,inactive,
O=C(Cn1nnc2ccccc2c1=O)NCc1ccc(Cl)cc1,inactive,
Cc1cccn2c(=O)c(/C=C3\SC(=S)N(CC(C)C)C3=O)c(NCCCOC(C)C)nc12,inactive,
COc1cccc(C(=O)Nc2ccc(-c3cc(C(F)(F)F)nn3-c3ccccc3)cc2)c1,inactive,
Cc1cccc(N2CCN(C(=O)c3ccc4c(c3)CCN4S(=O)(=O)c3ccccc3)CC2)c1C,inactive,
COc1cccc(CNc2nc(C(F)(F)F)nc3ccccc23)c1,inactive,
CC(C)CN(C(=O)c1ccc2c(c1)OCO2)C1CCS(=O)(=O)C1 (stereo not drawn),inactive,
O=C(CN1C(=O)c2cccc3cccc1c23)Nc1ccccc1,,-0.544% [at 102 µM] (inactive)
COC(=O)c1ccc2c(c1)N(CC(=O)Nc1ccc(C)c(C)c1)C(=O)c1ccccc1S2,inactive,
O=C(Nc1ccc2c(c1)OCO2)C1CC1(Cl)Cl (stereo not drawn),,2.4% [at 12.7 µM] (inactive)
O=C(/C=C/c1ccccc1)N/C(=C/c1ccccc1)C(=O)Nc1ccccc1O,,-41.1% [at 102 µM] (inactive)
O=S(=O)(c1ccc2nc(N3CCN(c4cccc(Cl)c4)CC3)ccc2c1)N1CCCCC1,inactive,
Cc1ccc(C)c(S(=O)(=O)n2nc(C)c(S(=O)(=O)N3CCC(C)CC3)c2C)c1,inactive,
Cc1cccc(NC(=O)Cn2c(C(F)(F)F)nc3ccccc32)c1C,inactive,
O=C(CCCN1CCc2[nH]c3ccc(F)cc3c2C1)c1ccc(F)cc1,50.1 µM (active),

SMILES,Potency,"activity, negative = inhibition"
c1ccc2cc(CCCc3cc4ccccc4cn3)ncc2c1,,5.78% [at 0.501 µM] (inactive)
O=C(NCCCn1ccnc1)c1ccccc1F,,24.5% [at 102 µM] (inactive)
CN(C)CCN(C(=O)C1CCCCC1)c1nc2cc3c(cc2s1)OCO3,70.8 µM (active),
O=c1c2cc(Br)ccc2nc(-c2cccc(Cl)c2)n1O,inactive,
Cn1nnnc1SCCCNCc1ccc(Cl)cc1,inactive,
CCOC(=O)c1ccc(NC(=S)Nc2cc(C)cc(C)n2)cc1,inactive,
CCN(CC)c1ccc(/C=N/NC(=O)CNC(=O)c2cccs2)cc1,50.1 µM (active),
Cc1cccc[n+]1CC(=O)c1ccccc1,inactive,
O=C(c1cccnc1)N(c1cc2sc(=O)oc2c2ccccc12)S(=O)(=O)c1ccccc1,1.12 µM (active),
O=C(NC(=S)Nc1cccc2c(O)cccc12)c1cccc(Br)c1,50.1 µM (active),
Cc1cc(NC(=O)CSC2=NS(=O)(=O)c3cc(Cl)ccc3N2)no1,inactive,
CCC1=C/C(=C\c2ccc3c(c2)OCO3)C(=O)S1,11.2 µM (active),
CCCn1c(O)c(CN2CCCC(C)C2)c(C)c(C#N)c1=O (stereo not drawn),14.1 µM (active),
COC(=O)c1ccccc1NC(=O)CSc1ccccn1,inactive,
CCOC(=O)C1CCCN(C(=O)/C=C/c2ccc(OC)cc2)C1 (stereo not drawn),inactive,
CCCCC(=O)Nc1ccc(C(=O)NCCCn2ccnc2)cc1,12.6 µM (active),
O=C(NCC12CC3CC(CC(C3)C1)C2)c1cc2nc(-c3ccccc3)cc(C(F)(F)F)n2n1,inactive,
COc1ccc(S(=O)(=O)Nc2ccccc2C(=O)N2CCCC2)cc1C,inactive,
CC(=O)OC(COc1ccc(F)cc1)Cn1cnc2ccccc21 (stereo not drawn),inactive,
CC(C)Cn1c(=O)c2ccccc2n2c(CCC(=O)N3CCN(c4cccc(Cl)c4)CC3)nnc12,inactive,
Cc1cc(C)n(-c2ccc(Cl)c(C(=O)O)n2)n1,inactive,

SMILES,Potency,"activity, negative = inhibition"
COc1ccccc1C(=O)NN1C(=O)C2C3C=CC(O3)C2C1=O (stereo not drawn),35.5 µM (active),
CN1C(=O)C2(OCCCO2)c2cc(Cl)ccc21,inactive,
Cc1ccc(NC(=O)c2cc(-c3ccc(C)o3)nc3ccccc23)nc1,2.24 µM (active),
CC1=C(C(N)=O)C(c2ccc(Br)cc2)n2ncnc2N1 (stereo not drawn),inactive,
Cc1cc(Nc2ccc(C(=O)N3CCCCC3)cc2)c2cccc(C)c2n1,inactive,
CC(C)(C)N(Cc1ccccc1)C(=O)COC(=O)CCc1c[nH]c2ccccc12,14.1 µM (active),
O=C(Nc1cc(-c2nc3ccccc3o2)ccc1Cl)c1cc([N+](=O)[O-])ccc1N1CCOCC1,inactive,
CCOC(=O)N1CCC(NC(=O)c2cnn(-c3cccc(C)c3)c2C2CCN(C(=O)OC(C)(C)C)CC2)CC1,inactive,
COc1ccc(OC)c(CN2CCN(C(=O)CNC(=O)c3cc(C)cc(C)c3)CC2)c1,inactive,
Cc1ccc(CNS(=O)(=O)c2ccc(-c3cc(C(F)(F)F)on3)s2)cc1,inactive,
CCn1cc(C(=O)NCCc2ccccc2)c(=O)c2cc(S(=O)(=O)N3CCCCCC3)ccc21,inactive,
O=C(COC(=O)CNS(=O)(=O)c1ccc(F)c(F)c1F)NC1CCCC1,,-25.7% [at 102 µM] (inactive)
CCc1ccc(C(=O)COC(=O)c2ccco2)cc1,inactive,
C/C(N)=C(/C#N)C(=O)COC(=O)C1=NN(c2ccccc2)C(=O)CC1,inactive,
O=C(CSc1nc(-c2ccco2)cc(C(F)(F)F)n1)NCc1cccs1,inactive,
O=C(Cn1c(=O)n(Cc2ccccc2)c(=O)c2sc3ccccc3c21)Nc1ccccc1F,inactive,
Cc1ccc(C(=O)NCCSc2c(C)[nH]c3ccccc23)cc1C,inactive,
O=C(Nc1cc(C(F)(F)F)ccc1Cl)c1cc2nc(-c3ccc4c(c3)OCO4)cc(C(F)(F)F)n2n1,inactive,
Cc1ccc(C(=O)OCC(=O)NCc2cc(C)c(O)c(C)c2)cc1S(=O)(=O)N1CCCCC1,inactive,
CCc1cc(-c2nnc(SCC(=O)NC3CC3)n2C)cs1,inactive,
CN1CCN(c2ccc(NC(=O)c3cc(Cl)c4c(c3)OCCO4)cc2)CC1,50.1 µM (active),
